This is an account of results in PubChem BioAssay (NCI).

The structures appear in SMILES notation. About 83,000 compounds went through this panel and 20% of them were active in at least one assay; those are over-represented in the sample as a whole.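 The endpoint reported here, percent growth, reads 100 for growth as untreated, 0 for no net growth and -100 for all cells dead.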 A number with no mark means an inactive call. Calls of active or inactive are those of the source. How the source made its calls: active means growth percent below 10; inactive means the rest.

This assay relates to OVCAR-3 ovarian. The assay is described as follows: NCI-60 one-dose screen, 48 h (100 = growth as untreated, 0 = no growth, -100 = all killed). As to conditions: 10 µM unless noted.
Regarding `O=C(O)c1nn(-c2ccc(Cl)cc2)nc1N1CCCC1`, the growth was 105%.
Next, `COCCNC(=O)Cc1cc(-c2ccc(Cl)cc2)n(-c2ccccc2)c1C`: 116%; `O=C(Nc1ccc(Oc2cccc(F)c2)c(Cl)c1)c1cnccn1`: -17.8% (active); `CC(=O)[C@H]1CC[C@]2(C)[C@@H]1CC[C@@H]1[C@@]3(C)C/C(=C/c4cccnc4)C(=O)C(C)(C)[C@@H]3CC[C@]12C`: 47.4%.
The result for `C=C(C)Cn1c(SCC(=O)c2cccs2)nc2sc3c(c2c1=O)CCCC3` reads 64.5%; that for `Cc1ccc(C(=O)Nc2ccc(CN3CCN(C)CC3)c(C(F)(F)F)c2)cc1C#Cc1cnc(N)c2ccccc12`, -57.7% (active); that for `COc1cc(C2CC(c3cccc(Nc4ccncc4)c3)=Nc3c(N)ncnc3N2)cc(OC)c1OC` (stereo not given), 88.9%.
The result for `CO[C@]12C=C/C(=C(/C(=O)OCc3cccnc3)C(=O)CCCCCCCC[C@]3(OC)C=C/C(=C(/C(=O)OCc4cccnc4)C(=O)CCCCCCCC1)O3)O2` reads -95.5% (active); that for `CCOC(=O)CSc1nc2sc3c(c2c(=O)n1-c1ccccc1)CCCCC3`, 93.5%.
Regarding `CN1CCN(Cc2ccc(NC(=O)c3cncc(C#Cc4cnc(N)c5ccc(C#N)cc45)c3)cc2C(F)(F)F)CC1`, the growth is 3.19% (active).
Regarding `CCOC(=O)C1=C(c2ccccc2)N=C2SC=C(c3cccc([N+](=O)[O-])c3)N2C1c1ccc(O)cc1` (stereo not given), the growth was 101%.
The result for `CCn1c2ccccc2c2cc(C(O)c3cccc4ncccc34)ccc21` (stereo not given) reads 1.86% (active).
Next, `Cc1c(Cl)cccc1NC(=O)c1sc2nc3c(cc2c1N)CCCC3`: 10.9%; `O=C(/C=C/c1ccco1)Nc1ncc(Cc2ccc(F)cc2)s1`: -8.58% (active).
The result for `COc1nc2ccccc2cc1/C=[N+](\[O-])c1ccccc1` reads 86.2%; that for `COc1ccc(-c2ccc(-c3ccc(C(=N)N)o3)o2)cc1`, -27.8% (active); that for `C=C(C[n+]1ccccc1)[C@@H]1CC[C@]2(C(=O)OC)CC[C@]3(C)[C@H](CC[C@@H]4[C@@]5(C)CCC(=O)C(C)(C)[C@@H]5CC[C@]43C)[C@@H]12`, 58.9%.
As to `COc1cccc(C(=O)Nc2cccc(NC(=O)c3ccccn3)c2)c1`, the growth is 105%.
The result for `N#CC1=C(N)Oc2c(ccc3cccnc23)C1c1ccccc1` (stereo not given) reads -6.82% (active); that for `COc1ccc(C2=NN(C=O)C(c3ccc(Oc4nc5c(c(=O)n(C)c(=O)n5C)n4C)c(OC)c3)C2)cc1` (stereo not given), 101%; that for `CCCS(=O)(=O)Nc1cccc(Nc2ncnc3cc(NC(=O)CCl)ccc23)c1Cl`, -85.3% (active).
The result for `Cn1cc(-c2csc(-c3cn(C)c4ccc(F)cc34)n2)c2cnccc21` reads -57.4% (active); that for `C=C(C)[C@@H]1CC[C@]2(C(=O)NC(C)=O)CC[C@]3(C)[C@H](CC[C@@H]4[C@@]5(C)CCCNC(C)(C)[C@@H]5CC[C@]43C)[C@@H]12`, -34.3% (active).
The result for `COc1cccc(CNc2nnc(C)c(C)n2)c1O` reads 110%; that for `O=C(/C=C/c1ccc(Cl)cc1)c1ccc(-n2cc(CN3CCN(c4cc5c(cc4F)c(=O)c(C(=O)O)cn5C4CC4)CC3)nn2)cc1`, 90.5%.
Take `COc1cccc2cc(N(C)c3nc(C)nc4c3CCC4)ccc12`: the growth is -18.1% (active).
The result for `O=C(O)CCCN1C(=O)CSC1=S` reads 105%; that for `Cc1c2cnccc2c(C)c2c1c1cc(C(=O)O)ccc1n2C`, 0.0817% (active).
The result for `C=C1C(=O)O[C@H]2[C@H]1CC/C(CNC(=O)/C=C/c1cc(OC)c(OC)c(OC)c1)=C\CC[C@@]1(C)O[C@@H]21` reads -57.5% (active); that for `Cc1nc2ccccc2c(/C=C/c2ccc(Br)cc2)c1C(=O)/C=C/c1ccccc1`, -72.1% (active); that for `CC(=O)O[C@H]1C[C@@]2(C)[C@@H](C[C@@H](O)[C@H]3[C@@]4(C)CC[C@H](N5CCCC5)[C@@H](C)[C@@H]4CC[C@@]32C)/C1=C(\CCC=C(C)C)C(=O)O`, 101%.
Next, `O=C(O)c1cc2ccccc2s1`: 120%.
For `CC(=O)OCCOc1cc(Cl)c(Cl)cc1Cl`, the growth is 118%.
For the compound `CCN1CCN(c2nc(NNC(=O)c3ccc(OC)cc3)nc(N3CCN(C(c4ccccc4)c4ccccc4)CC3)n2)CC1`, the growth is 11.7%.
The result for `Cc1cc(=O)oc2cc(Oc3nc(-c4ccccc4)cn4c(-c5ccccc5)cnc34)ccc12` reads 76.6%.
